Data on 86 compounds can be found in PubChem BioAssay AID1851 (National Center for Advancing Translational Sciences (NCATS), 2009).

Where “and” joins values, the source holds several entries; their conditions need not be identical. Identical values can stand only once. The whole screen tested about 16,000 compounds, of which about 5,100 (32%) were called active. About 25% were inconclusive and are not listed. The call rests on the fitted dose curve; in most records, active means well fitted curve in the direction sought with a large enough effect; inconclusive means small, poorly fitted or top-dose-only effect, or effect the other way; inactive means no such curve, though single readings can be large or run the other way. This is one part of the list.
On the % scale 0 is the no-effect control and ±100 the full control effect.

Cytochrome P450 3A4 (Homo sapiens), sequence (P08684 whole entry, looked up): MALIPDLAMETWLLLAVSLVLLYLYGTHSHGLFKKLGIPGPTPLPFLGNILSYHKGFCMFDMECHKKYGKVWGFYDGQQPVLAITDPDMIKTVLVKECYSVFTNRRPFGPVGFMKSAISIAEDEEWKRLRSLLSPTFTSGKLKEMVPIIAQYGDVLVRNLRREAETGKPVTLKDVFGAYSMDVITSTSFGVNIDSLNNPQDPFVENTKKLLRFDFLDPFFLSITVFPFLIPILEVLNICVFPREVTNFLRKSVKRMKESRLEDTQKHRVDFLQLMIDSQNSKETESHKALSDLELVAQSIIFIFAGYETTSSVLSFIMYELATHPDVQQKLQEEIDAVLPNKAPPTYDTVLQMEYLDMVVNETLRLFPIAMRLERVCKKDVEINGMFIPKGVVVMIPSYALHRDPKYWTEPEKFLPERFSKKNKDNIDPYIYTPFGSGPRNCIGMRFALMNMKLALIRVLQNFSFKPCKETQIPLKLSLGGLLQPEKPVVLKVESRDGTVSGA

This assay has as its target Cytochrome P450 3A4 (Homo sapiens) (UniProt P08684). The assay is described as follows: Cytochrome panel assay with activity outcomes. Conditions: recombinant CYP, pro-luciferin dealkylation, luminescence, p450-cyp3a4; series mostly up to 57.1 µM.
As for `Cn1c(=O)cc(OCCCC(=O)Nc2cccnc2)c2ccccc21`, the AC50 was 6.31 µM (active). Regarding `CCC(C)(C)n1nnnc1C(C(C)C)N(Cc1ccco1)Cc1cc2cc3c(cc2[nH]c1=O)OCO3` (stereo unspecified), the AC50 was 1 µM (active). Consider `O=C(O)CSc1cc(-c2ccccc2)nc2ccccc12`, for which the activity, negative = inhibition was -1.98% [at 11.4 µM] (inactive). As for `O=[N+]([O-])c1ccc(-c2cnc(SCc3ccccc3Cl)[nH]2)cc1`, the AC50 was 14.1 µM (active). On to `CN(C)c1cc[n+](CC(=O)Nc2cc(C(F)(F)F)ccc2Cl)cc1`, for which the AC50 result is “inactive”.

For the compound `O=C(O)c1ccc(OCc2ccccc2)c(Cl)c1`, the activity, negative = inhibition is -32.8% [at 11.4 µM] (inactive).

For the compound `COc1ccc(S(=O)(=O)NCc2ccc(C(=O)N3CCN(c4ccccn4)CC3)cc2)cc1`, the AC50 is 15.8 µM (active). Regarding `N/C(CC/C(N)=N/O)=N\O`, the activity, negative = inhibition was -5.56% [at 11.4 µM] (inactive). Turning to `CCCOC(=O)c1c(-c2ccccc2)nc(CC)c(C(=O)SCC)c1CCC`, the AC50 was 10 µM (active). On the same count and under the same terms, for `Clc1ccc(-c2nnc(-c3ccc(Br)cc3)c(N3CCSCC3)n2)cc1` the value was “inactive”; for `CN(C/C=C\c1ccccc1)Cc1cccc2ccccc12`, “inactive”.

With `Nc1nc2ncc(CNc3ccc(C(=O)N[C@@H](CCC(=O)O)C(=O)O)cc3)nc2c(=O)[nH]1`, the AC50 entry was “inactive”. On the same count and under the same terms, as for `Cn1c(=O)cc(OCC(=O)NCc2cccnc2)c2ccccc21`, the figure is 12.6 µM (active). Still for that read-out and setting: as for `C=C(NC(=O)C(=C)NC(=O)c1csc(C2=N[C@@H]3c4csc(n4)[C@@H]4NC(=O)c5csc(n5)[C@@H]([C@](C)(O)[C@H](C)O)NC(=O)[C@@H]5CSC(=N5)/C(=C/C)NC(=O)[C@@H]([C@H](C)O)NC(=O)c5csc(n5)[C@]3(CC2)NC(=O)[C@@H](C)NC(=O)C(=C)NC(=O)[C@@H](C)NC(=O)[C@@H]([C@@H](C)CC)N[C@H]2C=Cc3c([C@H](C)O)cc(nc3[C@@H]2O)C(=O)O[C@H]4C)n1)C(N)=O`, the entry is “inactive”; as for `CSc1nc(Cl)cc(N(CCO)CCO)n1`, “inactive”.

Consider `CCN1C(=O)[C@H]2[C@H]3[C@H](O)[C@H](O)C/C(=N/OC[C@@H](O)COCc4ccco4)[C@H]3CC[C@@H]2C1=O`, for which the activity, negative = inhibition is -17.6% [at 11.4 µM] (inactive). Turning to `CCOC(=O)N/N=C1/C[C@@H](O)[C@@H](O)[C@@H]2[C@@H]3C(=O)N([C@@H](C)c4ccccc4)C(=O)[C@H]3CC[C@H]12`, the activity, negative = inhibition was -23.4% [at 11.4 µM] (inactive).

In the case of `COC(=O)c1ccc(NC(=O)c2cc3sccc3n2C)cc1`, the AC50 entry is “inactive”. The same measure, in the same setting: as for `COc1ccc(-c2nc(-c3ccccc3)c(-c3cc([N+](=O)[O-])ccc3C)[nH]2)cc1O`, the figure is 5.01 µM (active). For `COC(=O)C1=C(C)NC(=O)NC1c1ccsc1` (stereo unspecified), the AC50 result was “inactive”. Same read-out and setting: as for `COCC(=O)N1CCC2(CC1)CN(Cc1ccccc1OC)C2`, the entry is “inactive”; as for `COC(=O)[C@@]1(Cc2ccc(F)cc2)[C@@H]2[C@@H](CC(=O)[C@H]2CC(=O)C(=O)N2CCCC2)CN1C(=O)c1ccccc1`, 1.58 µM (active). Still for that read-out and setting: as for `Cc1noc(C)c1CS(=O)(=O)c1ccc(Br)cc1`, the figure is 15.8 µM (active); as for `COCC(=O)N1CCC2(CC1)CN(Cc1ccc(C#N)cc1)C2`, “inactive”. Still for that read-out and setting: as for `CN(CCCNC(=O)c1cccn2c(=O)c3ccccc3nc12)Cc1ccccc1`, the figure is 1 µM (active); as for `O=C(CN(CC1CCCO1)C(=O)CNS(=O)(=O)c1ccc(Cl)cc1)NCCc1ccccc1` (stereo unspecified), 11.2 µM (active). Take `S=c1[nH]nc(CSCc2ccccc2Cl)n1-c1ccccc1`: the AC50 is 7.94 µM (active). Still for that read-out and setting: as for `COC(=O)c1ccc(C#CC(NP(=O)(c2ccccc2)c2ccccc2)c2ccccc2)cc1` (stereo unspecified), the entry is “inactive”. The same measure, in the same setting: for `COc1ccc2c(c1)c(CC(=O)OCC(=O)O)c(C)n2C(=O)c1ccc(Cl)cc1` the value was “inactive”; for `OC[C@@H]1NC[C@@H](O)[C@H]1O`, “inactive”; for `Cc1cc(C(=O)N[C@H](c2ccccc2)[C@@]2(C)C[C@@H]2[C@@H](C)C(=O)Nc2ccc3ccccc3c2)n(C)n1`, 0.794 µM (active). As to `O=C(N/N=C/c1ccccn1)c1ccc(Br)o1`, the AC50 entry was “inactive”. `CN(C)c1ncc2nc(-c3ccccc3)c(=O)n(Cc3ccc(F)cc3)c2n1`: the AC50 result was “inactive”. The same measure, in the same setting: for `Cc1nn(CC(=O)NCCN2CCOCC2)c(C)c1[N+](=O)[O-]` the value was “inactive”. Consider `Cc1cccc(C)c1NC(=O)C[N+](C)(C)C`, for which the AC50 result was “inactive”.

In the case of `COc1cccc(-c2cncnc2-n2ccnc2)c1`, the AC50 was 0.316 µM (active). On the same count and under the same terms, for `CCOC(=O)c1c(C)nc2c(c1-c1ccccc1)C(=O)CC(C)(C)C2` the value was “inactive”. For `O=C1c2ccccc2C(=O)N1CCSC(=S)N1CCOCC1`, the AC50 entry was “inactive”. For the compound `CCOc1ccc(-c2nnn(CC(=O)Nc3cc(OC)ccc3OC)n2)cc1OCC`, the AC50 is 3.55 µM (active). Regarding `c1ccc(CCNc2ccccn2)nc1`, the activity, negative = inhibition was -14.6% [at 11.4 µM] (inactive). Regarding `CCOc1ccc2[nH]c(=O)c(CN(CCc3ccccc3)C(=O)N3CCCC3)cc2c1`, the AC50 was 3.55 µM (active). For the compound `CCCCC[C@H](O)c1cccc(OCc2ccc3ccccc3n2)c1`, the AC50 is 12.6 µM (active).

For the compound `COc1cccc(Cn2c(=O)c(-c3cc(F)cc(F)c3)nc3cnc(N4CCNCC4)nc32)c1`, the AC50 is 25.1 µM (active). `CCOc1ccc(C(C)=O)cc1N1C(=O)C2C3C=CC(O3)C2C1=O` (stereo unspecified): the activity, negative = inhibition is -20.8% [at 11.4 µM] (inactive). Consider `CCOC(=O)Nc1ccc2c(c1)OCO2`, for which the AC50 was 14.1 µM (active).

With `COCn1c2ccccc2c2nnc(C(C)=O)nc21`, the activity, negative = inhibition was 7.63% [at 11.4 µM] (inactive) and -20.9% [at 11.4 µM] (inactive). For `O=C(O)c1ccc(NCc2nc3cc4ccccc4cc3[nH]2)cc1`, the activity, negative = inhibition was -11.9% [at 11.4 µM] (inactive). In the case of `CCCCN1CCC(CCC(=O)c2cc(Cl)c(N)cc2OC)CC1`, the AC50 entry is “inactive”. Same read-out and setting: as for `Cc1cc(C)c2c(=O)[nH]c(SCC(=O)N(C)C)nc2n1`, the entry is “inactive”; as for `CC(=O)n1nc(-c2ccco2)nc1N`, “inactive”. For `O=C(O)[C@H]1CCCNC1`, the AC50 entry is “inactive”. Turning to `COCCNc1nc(-c2cccc(OC)c2)nc2ccccc12`, the AC50 was 5.01 µM (active). `CN(C)c1ncc2nc(-c3ccc(F)cc3)c(=O)n(CCc3ccccc3)c2n1`: the AC50 result was “inactive”. Same read-out and setting: for `COc1ccccc1CNc1cc(-c2ccoc2)ncn1` the value was 15.8 µM (active); for `CC(C)(C)NC[C@H](O)COc1cccc2c1CCCC2=O`, “inactive”; for `Cc1ccc(-n2nnnc2-c2cnc3ccc(Cl)cc3c2-c2ccccc2)cc1`, 5.62 µM (active). Still for that read-out and setting: for `C[C@@]1(C(NC(=O)c2ccc(-c3ccccc3)cc2)c2ccc(Cl)cc2)C[C@H]1C1CCCCC1` (stereo partly specified) the value was “inactive”. Regarding `Cc1nnc(C)n1/N=C/c1cccs1`, the AC50 result was “inactive”. In the case of `O=C(Nc1cccc(F)c1)N1CC[C@@]2(CCCN(C(=O)c3cnccn3)C2)C1`, the AC50 is 12.6 µM (active). The same measure, in the same setting: as for `C[n+]1ccc(/C=C/c2ccc(Br)cc2)cc1`, the entry is “inactive”; as for `O=C(NC1(C(F)(F)F)C(=O)Nc2c1c(=O)[nH]c(=O)n2-c1ccc(F)cc1)c1cccnc1` (stereo unspecified), “inactive”.

Consider `NN(CC(=O)O)CC(=O)O`, for which the activity, negative = inhibition was -4.66% [at 11.4 µM] (inactive). Still for that read-out and setting: for `COC(=O)CSc1nc(C)cc(C(F)(F)F)c1C#N` the value was -14.9% [at 2.29 µM] (inactive).

On to `COC(=O)[C@@]1(Cc2ccccc2)[C@H]2c3cc(C(=O)N4CCCC4)n(Cc4nc5ccccc5[nH]4)c3C[C@H]2CN1C(=O)c1ccccc1`, for which the AC50 was 1.26 µM (active).

In the case of `CCOC(=O)Nc1nc(-c2ccccc2)c(C)s1`, the activity, negative = inhibition is -11.6% [at 11.4 µM] (inactive).

Consider `CCN(CC)c1nc(Nc2ccccc2)nc(Oc2ccc(C(=O)OC)cc2)n1`, for which the AC50 entry was “inactive”. As for `CC(C)c1nc2ccccn2c1NC1CCCCC1`, the AC50 was 14.1 µM (active).

As for `CC(=O)N1N=C(c2cccc([N+](=O)[O-])c2)OC1c1ccc(Cl)cc1Cl` (stereo unspecified), the activity, negative = inhibition was 11.9% [at 2.29 µM] (inactive). In the case of `O=C(O)C1=CCNCC1`, the AC50 entry is “inactive”. The same measure, in the same setting: as for `C(/C=C/c1ccco1)=N/N1CCN(c2ccccc2)CC1`, the entry is “inactive”; as for `COc1ccc(C(=O)N2CCC3(CCCN(C)C3)CC2)cc1`, “inactive”; as for `CS(=O)(=O)Nc1cccc(-c2ccc3ncnc(NCc4cccnc4)c3c2)c1`, 0.398 µM (active). For the compound `Cc1ccc(NCC(=O)N/N=C\c2ccc([N+](=O)[O-])o2)cc1`, the AC50 was 25.1 µM (active). Turning to `COC(=O)CSc1nnc(CNc2ccc(Cl)cc2)n1-c1ccccc1`, the AC50 was 12.6 µM (active).

For `N=c1c(C(=O)NC2CCCC2)cc2c(=O)n3ccccc3nc2n1C1CCCC1`, the AC50 entry was “inactive”. On to `COCCNC(=O)c1ccc2c(c1)ncn2-c1ccc(F)c(F)c1`, for which the AC50 result was “inactive”. Same read-out and setting: as for `COc1cccc(C(=O)n2c(SC)nc3cc4c(cc32)OCCO4)c1`, the entry is “inactive”.

Take `CNC(=O)/C(C#N)=c1\s/c(=C/C(=O)OC)c(=O)n1-c1ccccc1`: the AC50 result was “inactive”. For `COc1ccc(C(=O)NC(C)c2cc(OC)c(OC)cc2Br)cc1` (stereo unspecified), the AC50 is 0.501 µM (active). With `Cn1c(=O)c2[nH]c(CCC(=O)O)nc2n(C)c1=O`, the activity, negative = inhibition was -3% [at 11.4 µM] (inactive). Still for that read-out and setting: for `[N-]=[N+]=NC[C@@H]1O[C@@H](n2cnc3c(N)ncnc32)[C@@H]2O[C@@H]21` the value was -11.8% [at 11.4 µM] (inactive). Consider `O=C1C(=O)c2ccccc2C(O)=C1C(CCc1ccccc1)C1=C(O)c2ccccc2C(=O)C1=O`, for which the activity, negative = inhibition is -5.65% [at 11.4 µM] (inactive). As for `O=C(O)CN(CCN(CC(=O)O)CC(=O)O)CC(=O)O.[Cu]`, the activity, negative = inhibition was 10.2% [at 11.4 µM] (inactive). On to `Cc1onc(-c2ccccc2)c1C(=O)NCCc1c[nH]c2ccccc12`, for which the AC50 is 8.91 µM (active). Still for that read-out and setting: as for `C/C(CCC(=O)OC[C@@H]1O[C@H](C#Cc2ccccc2)C=C[C@@H]1Oc1ccc(C)cc1)=N/OC[C@@H](O)COCc1ccco1`, the figure is 3.16 µM (active). On the same count and under the same terms, as for `N#CCCn1c(=O)c(-c2ccc(Cl)cc2)nc2cnc(N3CCOCC3)nc21`, the entry is “inactive”.

In general, AC50 refers to the midpoint of the concentration-response curve, whichever way the signal moves.
